From PubChem BioAssay AID463173 (ICCB-Longwood Screening Facility, Harvard Medical School, 2010) come the findings set out here.

The structures appear in SMILES notation. The campaign covered roughly 52,000 compounds. About 4,300 (8.3%) were called active. Rule as the data show it: active = survival mostly below about 52% (no sharp cut-off); inactive = mostly above about 56%. Many of the other results were omitted from the sample, so actives are more common in it than they were.

This assay concerns DeltatarO mutant. In words: S. aureus survival, RN4220 and DeltatarO strains – OD600, teichoic acid synthesis inhibitors, primary screen (AID 463173). Particulars: S. aureus RN4220 wild type/DeltatarO growth, OD600, 18 h, hits give low values, screened at 18.75 µg/mL (by protocol).
In the case of `CCc1ccc(S(=O)(=O)NCc2ccc3c(c2)CCN3C(=O)c2ccc(C)cc2)cc1`, the survival is 71% (inactive).
As for `CCOc1cccc(C2c3c(-c4cc(C)ccc4O)n[nH]c3C(=O)N2Cc2ccco2)c1` (centres undefined), the figure is 8% (active); as for `Cc1cc2nc(-c3ccc(OCc4ccccc4)cc3)cc(C(F)(F)F)n2n1`, 79% (inactive).
`CCc1nc2ccccc2n1CC(C)C(=O)O` (centres undefined): the survival was 96% (inactive).
For the compound `N#C/C(=C\c1ccc(Cl)cc1)C(=O)NCC1CCCO1` (centres undefined), the survival is 44% (active).
As for `COc1ccc(NS(=O)(=O)c2ccc(NS(=O)(=O)c3ccc4c(c3)OCCO4)cc2)cc1`, the survival is 116% (inactive).
As to `COc1ccc2c(c1)-c1nc(NC(=O)c3ccc(Cl)cc3)sc1CC2`, the survival is 96% (inactive).
With `CCC(=O)N1CCc2cc(CNC(=O)c3ccc(F)cc3)ccc21` the figure was 73% (inactive).
As for `CC(C)(C)OC(=O)N1CCC(c2nnc(SCc3ccccc3)o2)CC1`, the figure is 96% (inactive); as for `Cc1cc2c(cc1S(=O)(=O)N(CCN(C)C)Cc1ccccc1)OCC(=O)N2`, 102% (inactive); as for `CCc1ccc(CSc2nc(-c3ccc(OC)cc3)nc3c2Cc2c(CO)cnc(C)c2O3)cc1`, 72% (inactive).
With `O=C(CSc1nc2ccccc2nc1Cc1ccc(Cl)cc1)Nc1ccc2c(c1)OCO2` the figure was 71% (inactive); with `CC(C)c1ccc(NC(=O)c2ccc(CN3CC(=O)N4CCCCC4C3=O)cc2)cc1` (centres undefined), 77% (inactive).
As for `COc1ccc(CC(=O)N2CC(=O)Nc3ccc(Br)cc3C2c2ccc(F)cc2)cc1OC` (centres undefined), the survival was 175% (inactive).
Regarding `Cc1ccc(C)c(CN2C(=O)c3ccccc3S(=O)(=O)c3ccc(C(=O)N4CCCCC4)cc32)c1`, the survival is 61% (inactive).
Consider `COc1ccc(-c2nc(CSCC(=O)N3CCN(c4ccccc4)CC3)c(C)o2)cc1`, for which the survival is 60% (inactive).
`O=C(O)CC1CCCC(c2ccccc2)C1=O` (centres undefined): the survival is 91% (inactive).
On to `CCOC(=O)c1ccc2nc(C)cc(Nc3cccc(C(=O)O)c3)c2c1`, for which the survival was 173% (inactive).
`Cc1ccc(NS(=O)(=O)c2c(C(=O)N3CCCCCC3)c(C)n(C)c2C)cc1F`: the survival was 83% (inactive).
With `COc1ccc(OC)c(Nc2ncc3c(n2)CCN(Cc2cc(OC)c(OC)c(OC)c2)C3)c1`, the survival is 81% (inactive).
Regarding `Cc1ccc(S(=O)(=O)c2nc(-c3ccco3)oc2SCC(C)C)cc1`, the survival was 48% (active).
With `CC1=C(c2ccc(Cl)cc2)S(=O)(=O)N=C1N1CCN(c2cccc(C)c2)C(C)C1` (centres undefined) the figure was 89% (inactive); with `CCOc1ccc(-c2cn(-c3ccc(OC)cc3)c(SCC(=O)Nc3ccccc3Cl)n2)cc1`, 99% (inactive); with `Cc1ccc(NC(=O)C(=O)NCc2ccco2)cc1`, 58% (inactive).
As for `Fc1ccccc1N1CCN(c2ncnc3onc(-c4ccc(Cl)cc4)c23)CC1`, the figure is 54% (active); as for `COc1ccc(CNS(=O)(=O)c2cc3c(cc2Cl)N(C(C)=O)CCO3)cc1`, 74% (inactive); as for `Cc1nc2c(C(=O)NCCc3ccccc3)cnn2c(C)c1Cc1c(F)cccc1Cl`, 79% (inactive).
With `Cc1ccc(NC(=O)c2nc(S(C)(=O)=O)ncc2N(Cc2ccco2)Cc2cccs2)c(C)c1` the figure was 38% (active); with `Cc1ccc(CSc2nc3cccnc3n2Cc2ccc(C(=O)NCCc3cccs3)cc2)cc1`, 135% (inactive).
As for `COc1ccccc1NC(=O)c1c(NCc2ccc(OC)c(OC)c2OC)sc2c1CCCC2`, the survival was 93% (inactive).
For `CCOc1ccc(NC(=O)c2c(NC(=O)c3cccc(C)c3)sc3c2CCC3)cc1`, the survival was 160% (inactive).
With `CC(=O)Nc1ccccc1-c1nc2ccccc2n(CC(=O)c2ccc(Br)cc2)c1=O` the figure was 76% (inactive); with `COc1ccc2oc(=O)cc(CN3CCN(c4ccc(F)cc4)CC3)c2c1`, 61% (inactive).
With `Cc1ccc(C)c(NC(=O)c2nnn(CC(=O)Nc3cccc(C)c3C)c2N)c1` the figure was 98% (inactive).
As for `CCCOC(=O)c1ccc(Nc2nc3ccccc3nc2-n2nc(C)cc2C)cc1`, the figure is 24% (active); as for `Cc1ccc(NC(=O)c2cccc(NC(=O)N3CCSc4ncccc43)c2)cc1Cl`, 88% (inactive).
For `CN=CC1=C(O)C(C(=O)OC)C(C)(C)CC1=O` (centres undefined), the survival is 74% (inactive).
In the case of `CCOc1ccc(C2C(C(=O)OC)=C(C)NC3=C2C(=O)c2ccccc23)cc1OC` (centres undefined), the survival was 48% (inactive).
Consider `CCOC(=O)c1c(-c2ccc(C)cc2)csc1NC(=O)c1cc(-c2ccc(OC)cc2)on1`, for which the survival was 49% (inactive).
As for `COc1cc(C)c(S(=O)(=O)N2CCCC(C)C2)cc1C` (centres undefined), the survival was 81% (inactive).
As for `Cc1ccc(CNC(=O)c2c(-c3ccc(F)cc3F)noc2C)o1`, the figure is 77% (inactive); as for `COc1ccc(NC(=O)c2sc3nc(C)c(C(=O)Nc4ccc(C)cc4C)c(-c4ccc(C)o4)c3c2N)cc1`, 51% (inactive); as for `CCN(CC)CCN(C(=O)c1ccco1)c1nc2c(C)c(C)ccc2s1`, 77% (inactive).
With `Cc1ccc2c(C)c(C(=O)N(Cc3ccc(Cl)cc3)C3CCS(=O)(=O)C3)oc2c1` (centres undefined) the figure was 34% (active); with `COc1ccc(-c2cc(-c3ccccc3)nc(SCC(=O)CC(=O)OC(C)C)c2C#N)cc1`, 55% (inactive).
For the compound `CCc1ccccc1NC(=O)Cn1c(=O)n(CCCS(=O)(=O)C2CCCCC2)c(=O)c2ccccc21`, the survival was 86% (inactive).
Take `c1ccc(OCCn2c(COc3ccccc3)nc3ccccc32)cc1`: the survival is 0% (active).
With `CCn1c(=O)c2cc(C(=O)N(CC(C)C)CC(C)C)sc2c2ccccc21` the figure was -4% (active).
Consider `NC(=O)c1ccccc1NC(=O)Cn1nc(Cc2cccnc2)c2ccccc2c1=O`, for which the survival was 71% (inactive).
Take `CCCN(C(=O)c1coc(=O)c2ccccc12)c1ccccc1C`: the survival was 56% (active).
As for `CCCCOc1ccc(CN2C(=O)C(=O)c3cc(C)ccc32)cc1OC`, the figure is 122% (inactive); as for `CC1=C(C(=O)Nc2cccc(C(F)(F)F)c2)C2(CCCCC2)OC1=O`, 95% (inactive).
As for `CCCn1c2c(c(O)c(C(=O)Nc3ccccc3F)c1=O)CCCC2`, the figure is 93% (inactive); as for `Cc1cccc(NC(=O)CSc2ncc(-c3ccc(Br)cc3)[nH]2)c1`, 110% (inactive).
With `Cc1ccc(C)c(Cn2c(=O)cc(C)c3c(C)nn(C)c32)c1` the figure was 91% (inactive).
Regarding `Cc1ccc(C)c(Nc2nc(-c3ccccc3)c3cc(Br)ccc3n2)c1`, the survival was 43% (active).
Take `COC(=O)c1ccc(Cn2c(SCc3ccccc3F)nc3ccncc32)cc1`: the survival was 42% (active).
With `O=c1c2ccccc2n(Cc2c(F)cccc2Cl)c(=O)n1CCc1ccccc1` the figure was 85% (inactive).
As for `CCc1cccc(C)c1NC(=O)Cn1ccn(-c2ccc(F)cc2)c(=O)c1=O`, the figure is 52% (inactive).
